# Reference: PubChem BioAssay (NCATS)
# Results filed as inconclusive are left out. Entries that show only a call come without a potency. Activity calls are given as the source filed them. Calls come from the whole dose curve; as a rule, active = well fitted curve in the direction sought with a large enough effect; inconclusive = small, poorly fitted or top-dose-only effect, or another doubt; inactive = no such curve, though single readings can be large; an effect the other way counts as inactive or inconclusive. Numbered stars: 1 amine (or outer) side, 2 acyl side, 3 side chain; on linkers, the order of the positions; unused ones are H or OH. Square brackets hold non-standard residues; d marks the D form. Peptide text beside a SMILES is read from it. * marks the point of attachment. ξ: configuration not given here. X9 = CCC(C)(N*)C(=O)C1CC[C@@H](C(=O)N[C@@H](Cc2ccccc2)C(=O)NCC(=O)O)N1; X8 = O=C([C@@H]1CC(O)CN1[*:1])[*:2]; aIle = CC[C@@H](C)[C@H](N)C(=O)O; Thr(3ξ) = CC(O)[C@H](N)C(=O)O; ξIva = CCC(C)(N)C(=O)O; Aib = CC(C)(N)C(=O)O
# Columns and labels:
# [1] = molecular target: Cellular tumor antigen p53 (Homo sapiens) (UniProt P04637); test: Primary qHTS for small molecule compounds that upregulate eGFP-tagged delta133p53alpha (in N-terminal) cells. (AID 2060322); conditions: NCI-H358 eGFP-delta133p53alpha fluorescence, 24 h; activation: active compounds read high; note: nearly all actives have a fitted effect of over 75% in size; note: potency is the fitted concentration of half-maximal effect;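 for activation: cells pre-induced with doxycycline then dosed without doxycycline; series mostly up to about 56 µM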
# How it was run: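 NCI-H358 cells pre-induced 24 h with 10 ng/ml doxycycline for eGFP-delta133p53alpha, plated dox-free and exposed 24 h at 37C to titrated compounds. Fixed, Hoechst-stained; gated GFP peak intensity by laser scanning cytometry, normalized to DMSO (0%) and 57.5 uM 5-azacytidine (100%).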
# [2] = molecular target: Aldehyde dehydrogenase, mitochondrial (Homo sapiens) (UniProt P05091); test: qHTS for Inhibitors of the Aldehyde Dehydrogenase Family (ALDH2) Primary screen (AID 2061308); note: nearly all actives have a fitted effect of over 55% in size
# [3] = molecular target: Retinaldehyde dehydrogenase 3 (Homo sapiens) (UniProt P47895); test: qHTS for Inhibitors of the Aldehyde Dehydrogenase Family (ALDH1A3) Primary screen (AID 2061315)
# Sequence of Cellular tumor antigen p53 (Homo sapiens) (P04637 whole entry, looked up): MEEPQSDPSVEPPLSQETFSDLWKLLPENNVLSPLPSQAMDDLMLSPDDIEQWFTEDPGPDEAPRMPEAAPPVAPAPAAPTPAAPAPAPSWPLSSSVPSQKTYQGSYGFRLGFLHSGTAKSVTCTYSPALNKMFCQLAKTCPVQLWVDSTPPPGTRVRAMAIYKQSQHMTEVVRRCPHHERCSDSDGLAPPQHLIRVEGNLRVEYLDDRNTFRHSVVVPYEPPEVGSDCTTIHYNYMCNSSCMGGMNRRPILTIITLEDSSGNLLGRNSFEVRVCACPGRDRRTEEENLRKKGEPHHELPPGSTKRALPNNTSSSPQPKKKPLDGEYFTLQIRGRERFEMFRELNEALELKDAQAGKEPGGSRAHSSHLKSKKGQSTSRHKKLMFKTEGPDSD
Structure (SMILES),activation [1],Potency [2],Potency [3],Potency [1],"activity change, negative = inhibition [2]","activity change, negative = inhibition [3]"
CC(C)=CCc1c(O)cc2oc3cc(C)cc(O)c3c2c1C,-21.4% (inactive),inactive,inactive,–,–,–
CC1CCC2(NC1)OC1C(=O)C3C4CCC5CC(O[C@@H]6O[C@H](CO)[C@@H](O)[C@H](O)[C@H]6O[C@@H]6O[C@@H](C)[C@H](O)[C@@H](O)[C@H]6O)CCC5(C)C4CCC3(C)C1C2C (stereo not given in full),10.7% (inactive),inactive,inactive,–,–,–
NCCCC[C@H](NC(=O)[C@@H]1Cc2ccccc2CN1C(=O)CCC(=O)c1ccccc1)C(=O)NCC(c1ccccc1)c1ccccc1,-6.33% (inactive),inactive,inactive,–,–,–
CC1=CCC2C(C)(C)CCC[C@]2(C)[C@@]12CC[C@](C)(CC(=O)O)O2 (stereo not given in full),27.5% (inactive),inactive,inactive,–,–,–
COc1ccc(S(=O)(=O)n2cnc3cc(C)c(C)cc32)cc1,-3.67% (inactive),inactive,inactive,–,–,–
CCCCCc1ccc(/C=C/C(=O)Nc2cc(Cl)ccc2C(=O)O)cc1,-1% (inactive),inactive,inactive,–,–,–
COc1cc(O)c2c(c1Cl)CC(C)OC2=O (stereo not given),7.14% (inactive),inactive,inactive,–,–,–
COC(=O)C[C@H]1C(C)(C)[C@H](OC(C)=O)C2CC3=C4CC(=O)O[C@@H](c5ccoc5)[C@]4(C)CCC3[C@@]1(C)C2=O (stereo not given in full),2.68% (inactive),inactive,inactive,–,–,–
CC(=O)/C=C/C1(O)C(C)(C)CC(O)CC1(C)O (stereo not given),12.2% (inactive),inactive,inactive,–,–,–
CC(C)c1noc(C2CCN(c3ncnc(Nc4ccc(S(C)(=O)=O)cc4F)c3[N+](=O)[O-])CC2)n1,21% (inactive),inactive,inactive,–,–,–
C/C=C/[C@@H]1C=C[C@@H]2C[C@H](C)CC[C@H]2[C@]1(C)/C(O)=C1/C(=O)[C@@H](CO)N(C)C1=O,6.87% (inactive),inactive,inactive,–,–,–
COc1ccc(C(=O)Nc2ncc(-c3ccc(C(=O)O)cc3)s2)cc1,–,inactive,inactive,10.7 µM (active),–,–
CC(C)C1NC(=O)C(CC2(O)c3ccccc3N3C(=O)C(Cc4ccccc4)NC32)NC1=O (stereo not given),-9.82% (inactive),inactive,inactive,–,–,–
CC1CC(=O)C2C(O)(C1)CC(O)C13OC1c1c(O)cccc1C(=O)C23O (stereo not given),-1.53% (inactive),inactive,inactive,–,–,–
C/C=C(\C)C(=O)O[C@H]1C=CC(=O)O[C@H]1/C=C/[C@H](O)[C@@H](C)O,–,inactive,inactive,21.3 µM (active),–,–
CC1OC(O[C@@H]2[C@H](O)[C@@H](OC3OC(CO)C(O)C(O)C3O)[C@H](OC(=O)[C@]34CCC(C)(C)C[C@H]3C3=CCC5[C@@]6(C)CC[C@H](O[C@@H]7O[C@H](C(=O)O)[C@@H](O)[C@H](O[C@@H]8OC[C@@H](O)[C@H](O)[C@H]8O)[C@H]7O[C@@H]7O[C@H](CO)[C@H](O)[C@H](O)[C@H]7O)[C@@](C)(C=O)C6CC[C@@]5(C)[C@]3(C)C[C@H]4O)O[C@@H]2C)C(O)C(O)C1OC1OCC(O)C(O)C1O (stereo not given in full),5.34% (inactive),–,–,–,2.11% [at 11.2 µM] (inactive),11.9% [at 11.2 µM] (inactive)
CC1CCC2C(C)(C)C(O)C(O)CC2(C)C12Cc1c(O)cc(CO)c(C=O)c1O2 (stereo not given),0.763% (inactive),inactive,inactive,–,–,–
C=CC(C)(O)CC/C=C(\C)C(=O)OC1C(O)C(CO)OC(OC(=O)C23CCC(C)(C)CC2C2=CCC4C5(C)CCC(OC6OC(COC7OCC(OC(C)=O)C(O)C7OC7OC(COC(C)=O)C(O)C(O)C7OC(C)=O)C(O)C(O)C6OC6OCC(O)C(O)C6O)C(C)(C)C5CCC4(C)C2(C)C(O)C3O)C1OC1OCC(OC2OCC(O)C(OC3OCC(O)C(O)C3O)C2O)C(O)C1O (stereo not given),-12.2% (inactive),–,–,–,11.4% [at 11.2 µM] (inactive),12.6% [at 11.2 µM] (inactive)
COc1c(C)c(OCC(O)C(C)(C)O)cc2c1COC2=O (stereo not given),5.34% (inactive),inactive,inactive,–,–,–
O=c1c2ccccc2nc2n1CCC2O (stereo not given),-3.82% (inactive),inactive,inactive,–,–,–
CC(C)c1ccc2c(c1)C(=O)CC1[C@@](C)(C(=O)O)CCC[C@]21C (stereo not given in full),-2.68% (inactive),inactive,inactive,–,–,–
C=C1CCC2C(C)(C)CC(=O)CC2(C)C1CCC(C)CCO (stereo not given),6.25% (inactive),inactive,inactive,–,–,–
C=C1C[C@@]23CCC4[C@@](C)(CCC[C@@]4(C)C(=O)OC)C2CC[C@@H]1C3 (stereo not given in full),-32.8% (inactive),inactive,inactive,–,–,–
CC[C@@H](C)[C@H](NC(=O)C(C)(C)NC(=O)[C@H](CCC(N)=O)NC(=O)C(C)(CC)NC(=O)[C@H](Cc1c[nH]c2ccccc12)NC(C)=O)C(=O)N[C@H](C(=O)NC(C)(C)C(=O)N[C@@H](CC(C)C)C(=O)NC(C)(C)C(=O)N1CCC[C@H]1C(=O)N[C@@H](CCC(N)=O)C(=O)NC(C)(C)C(=O)N1CC(O)C[C@H]1C(=O)NC(C)(CC)C(=O)C1CC[C@@H](C(=O)N[C@@H](Cc2ccccc2)C(=O)NCC(=O)O)N1)C(C)O (stereo not given in full) (Ac-W[ξIva]Q[Aib][aIle][Thr(3ξ)][Aib]L[Aib]PQ[Aib][X8]-X9),3.57% (inactive),–,–,–,-2.86% [at 11.2 µM] (inactive),18.1% [at 11.2 µM] (inactive)
CC(C)C(C#N)O[C@@H]1O[C@H](CO[C@@H]2OC[C@](O)(CO)[C@H]2O)[C@@H](O)[C@H](O)[C@H]1O (stereo not given in full),6.87% (inactive),inactive,inactive,–,–,–

Structure (SMILES),activation [1],Potency [2],Potency [3],Potency [1],"activity change, negative = inhibition [2]","activity change, negative = inhibition [3]"
COc1cc(O)c2c(c1)C1(OC2=O)C(C)=CC(=O)C1O (stereo not given),-16% (inactive),inactive,inactive,–,–,–
CC(C)(C)c1cc(CN2CCN(CC(O)c3ccc(Cl)cc3)CC2)cc(C(C)(C)C)c1O (stereo not given),-0.477% (inactive),inactive,inactive,–,–,–
C=CC(C)(O)C1CC2C3(C)CCCC(C)(C)C3C(O)C(O)C2(C)O1 (stereo not given),-9.82% (inactive),inactive,inactive,–,–,–
O=C(CCO[C@@H]1O[C@H](CO)[C@@H](O)[C@H](O)[C@H]1O)c1ccc(O)cc1,-6.87% (inactive),inactive,inactive,–,–,–
C=CC1(C)CC2=CCC3C(C)(C(=O)O)CCCC3(C)C2CC1OC(C)=O (stereo not given),-14.5% (inactive),inactive,inactive,–,–,–
C/C=C/C=C/C=C/C(=O)OC1C=C2C(O)OC(=O)[C@]2(O)[C@@]2(C)CCCC(C)(C)[C@H]12 (stereo not given in full),-2.29% (inactive),inactive,inactive,–,–,–
COc1ccc2c(c1)C[C@H](C(=O)Nc1ccc(-c3cn[nH]c3)cc1OCCN(C)C)CO2,-0.893% (inactive),inactive,inactive,–,–,–
CC1(C)CC[C@]2(C(=O)O[C@@H]3O[C@H](CO)[C@@H](O)[C@H](O)[C@H]3O)CC[C@]3(C)C(=CCC4[C@@]5(C)C[C@@H](O)[C@H](O)[C@@](C)(CO)C5[C@H](O)C[C@]43C)C2[C@@H]1O (stereo not given in full),-5.34% (inactive),inactive,inactive,–,–,–
CC(O)(CC(=O)O)CC(=O)O[C@@H]1[C@@H](O)[C@H](OCCc2ccccc2)O[C@H](CO)[C@H]1O (stereo not given in full),3.82% (inactive),inactive,inactive,–,–,–
CC(C)(OC1OC(CO)C(O)C(O)C1O)C1CCC(O)(CO)C2CC(O)C(C)(O)C2C1 (stereo not given),-19.6% (inactive),inactive,inactive,–,–,–
CC1=C(C(=O)OCc2ccccc2)C(c2ccc(-c3ccccc3)cc2)NC(=O)N1CCCCCC(=O)O (stereo not given),12.3% (inactive),inactive,inactive,–,–,–
O=C1NC(=Nc2ccccc2F)S/C1=C\c1ccc(C(=O)O)cc1,0.333% (inactive),inactive,inactive,–,–,–
C=C1[C@H]2CC[C@]3(O)[C@@](CC[C@@H]4[C@](C)(C(=O)O)CCC[C@]43C)(C2)[C@H]1OC(=O)/C(C)=C\C,15.2% (inactive),inactive,inactive,–,–,–
O=C1OCC(c2ccccc2)=C1Cc1ccccc1,-8.4% (inactive),inactive,inactive,–,–,–
CC1=C2C3OC(=O)C(C)C3(O)CCC2(C)CCC1O (stereo not given),-10.7% (inactive),inactive,inactive,–,–,–
CC(=O)OCC(Cc1ccccc1)NC(=O)C(Cc1ccccc1)NC(=O)c1ccccc1 (stereo not given),-13% (inactive),inactive,inactive,–,–,–
C[C@H](NC(c1cccc(C[P+](=O)O)c1)[C@H](C)O)c1ccc(Cl)c(Cl)c1 (stereo not given in full),9% (inactive),inactive,inactive,–,–,–
CCC(C)C(=O)O[C@H]1[C@H](O)[C@@]2(COC(C)=O)C(CC1(C)C)C1=CCC3[C@@]4(C)CC[C@H](O[C@@H]5O[C@H](C(=O)O)[C@@H](O)[C@H](O)[C@H]5O)[C@@](C)(CO)C4CC[C@@]3(C)[C@]1(C)C[C@@H]2O (stereo not given in full),-0.893% (inactive),inactive,inactive,–,–,–
CN1CCN(C(=O)c2cc3cc(Cl)ccc3[nH]2)CC1,-0.893% (inactive),inactive,inactive,–,–,–
C=C1C[C@H](O)[C@@H](O)[C@@]2(C)C1[C@@H](O)[C@H]1OC(=O)C3[C@@H](C)[C@@H](O)[C@H](O)C2[C@]31C (stereo not given in full),0.763% (inactive),inactive,inactive,–,–,–
CN1CCc2cc3c(cc2C(=O)Cc2cc4c(cc2C1)OCO4)OCO3,-8.04% (inactive),inactive,inactive,–,–,–
COc1ccc(C[C@H]2COC(=O)[C@@H]2Cc2ccc(O[C@@H]3O[C@H](CO)[C@@H](O)[C@H](O)[C@H]3O)c(OC)c2)cc1OC,15.2% (inactive),inactive,inactive,–,–,–
CC(c1c[nH]c2ccccc12)C(O)C(=O)O (stereo not given),-11.5% (inactive),inactive,inactive,–,–,–
C[C@@H]1C(=O)OC[C@H]2C(C(=O)O)=C[C@@H]3CC(C)(C)C[C@]312,-6.87% (inactive),inactive,inactive,–,–,–
COc1cc(C(O)C(CO)Oc2ccc(CCCO[C@@H]3O[C@@H](C)[C@H](O)[C@@H](O)[C@H]3O)cc2OC)ccc1O (stereo not given in full),-13.4% (inactive),inactive,inactive,–,–,–
